# RORgamma inh – ROR gamma (mouse) transcription inhibition; P51450; Drosophila S2 Gal4-RORgamma UAS-luciferase reporter, 20 h; Potency, µM (doses to about 53.6 µM), actives largely listed as inhibitors; hit rate 5.4% among 310,000; note: nearly all actives have a fitted effect of over 60% in size
# Target sequence (P51450 whole entry, looked up, the tested form may be a part): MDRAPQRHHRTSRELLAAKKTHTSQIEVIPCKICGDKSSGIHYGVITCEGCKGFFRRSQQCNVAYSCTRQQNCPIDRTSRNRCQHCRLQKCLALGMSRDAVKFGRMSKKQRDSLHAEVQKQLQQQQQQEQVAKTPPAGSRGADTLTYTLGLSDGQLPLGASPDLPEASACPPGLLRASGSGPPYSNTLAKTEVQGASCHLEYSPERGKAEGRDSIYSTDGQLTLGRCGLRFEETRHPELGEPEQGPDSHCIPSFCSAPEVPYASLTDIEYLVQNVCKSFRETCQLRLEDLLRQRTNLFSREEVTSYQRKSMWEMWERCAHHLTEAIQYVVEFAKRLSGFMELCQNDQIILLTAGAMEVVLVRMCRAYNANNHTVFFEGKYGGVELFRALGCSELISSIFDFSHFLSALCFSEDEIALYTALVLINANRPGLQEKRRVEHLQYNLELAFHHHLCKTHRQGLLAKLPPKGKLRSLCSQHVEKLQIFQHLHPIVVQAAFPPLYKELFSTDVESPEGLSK
#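 Compounds are pin-transferred onto Drosophila Schneider cells expressing a copper-inducible Gal4–ROR gamma transactivation domain fusion. After 1 hr, copper sulfate is added to 700 uM final; luciferase is read 20 hr later.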
# VP16 counter – Gal4-VP16 reporter inhibition counter-screen. Drosophila S2 Gal4-VP16 UAS-luciferase, luminescence, 20 h. Potency, µM (top dose mostly 53.6 µM), usual class: inhibitors. hit rate 3.5% among 310,000;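 note: Gal4-VP16 expression switched on by copper sulfate through the metallothionein promoter; nearly all actives have a fitted effect of over 50% in size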
# ATXN2 expr inh – ATXN2 expression inhibition. AID 1745845. Potency, µM (highest dose often 57 µM), hits mostly inhibitors. hit rate 0.72% among 360,000. HEK-293 ATXN2-luciferase reporter, luminescence, 24 h; note: nearly all actives have a fitted effect of over 55% in size
#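 ATXN2-luciferase reporter cells (luciferase flanked by upstream and downstream ATXN2 gene portions) were treated 24 h at 37 °C with compounds at up to 57 uM. SteadyGlo luminescence gave expression; GF-AFC fluorescence gave viability.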
# ATXN viability – cell viability loss in ATXN counter-screen; Potency, µM (titrated, usually from 56.7 µM), usual class: cytotoxic; S2 cells (HEK-293 line with an ATXN2-luciferase reporter) viability, CellTiter-Fluor protease fluorescence, 24 h; hit rate 0.49% among 400,000; note: nearly all actives have a fitted effect of over 40% in size
# HepG2 viability – counter-screen for TGF-b inhibitors: cytotoxicity in HepG2 cells | AID 588856 | Potency, µM (titrated, usually from 46.1 µM), most hits filed as cytotoxic | HepG2 CAGA-GFP viability, ATP luminescence, 18 h | hit rate 0.76% among 410,000
#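 CellTiter-Glo luminescence gave cytotoxicity after 18 hours at 37 degrees C. The cells were HepG2 CAGA-GFP in 1% FBS DMEM, stimulated with 500 pg/mL TGF-beta after compound addition. %Activity was normalised to no-cell wells (complete cell-killing) and DMSO (no toxicity), and curves were fitted and classified.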
# TGFb inhibitor – TGF-b pathway inhibition. HepG2 CAGA-GFP TGF-b/SMAD3 reporter, GFP fluorescence, 18 h; TGF-beta stimulated, 500 pg/mL final. Potency, µM (highest dose often 46.1 µM), most hits filed as inhibitors. hit rate 1.2% among 410,000; note: nearly all actives have a fitted effect of over 65% in size
#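 Using HEPG2 CAGA-GFP reporter cells at 1000 cells/well, we pinned test compounds, stimulated with recombinant TGF-beta (500 pg/mL final) and measured total well GFP after 18 h.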
# Numbers stand for hits; – = inactive; ? = inconclusive; · = no result shown; [ ] = another dose, or the depositor's remark. Hits are enriched below; roughly 6.3% of the tested compounds scored in any of these assays. Calls come from the whole dose curve; as a rule, active = well fitted curve in the direction sought with a large enough effect; inconclusive = small, poorly fitted or top-dose-only effect, or another doubt; inactive = no such curve, though single readings can be large; an effect the other way counts as inactive or inconclusive.
SMILES,RORgamma inh,VP16 counter,ATXN2 expr inh,ATXN viability,HepG2 viability,TGFb inhibitor
CCN1CNC(=S)N(c2cccc(C)c2)C1,?,–,–,–,–,–
CCN1CCN(S(=O)(=O)c2ccc(Cl)c(C(=O)Nc3ccc(OC(F)F)cc3)c2)CC1,–,–,–,–,8.9µM,–
CCC(CO)Oc1cc(NCc2ccc(O)cc2)c2ncn(C(C)C)c2c1 (stereo not drawn),·,·,–,–,–,–
C/C(=N\Nc1ncc(Cl)cc1Cl)c1ccc(N2CCOCC2)cc1,5µM,?,–,–,–,–
COc1ccc(CNC(=O)Cn2nc3c(cc2=O)CCCC3)cc1,·,·,·,·,–,–
CCCCNC(=S)NNC(=O)c1cc(-c2cccnc2)nc2ccccc12,?,–,–,–,–,–
O=C(c1ccco1)N1N=C2CCCCCC2C1(O)C(F)(F)F (stereo not drawn),0.63µM,1µM,–,–,–,–
O=C(/C=C/c1ccc(F)cc1)NCC1Cc2cccc(-c3ncccn3)c2O1 (stereo not drawn),·,·,·,–,·,·
CCCCC#Cc1cncc(C(=O)N/N=C/c2cccc(OC)c2)c1,11.2µM,?,–,–,–,–
COc1ccc(OC/C(O)=C(\C#N)c2nc3ccccc3[nH]2)cc1,–,–,–,–,–,–
OC(CNCCc1ccc(C(F)(F)F)cc1)COc1cccc2ccccc12 (stereo not drawn),?,13µM,·,?,–,?
O=S(=O)(c1ccc(Br)s1)N1CCC(Cc2ccccc2)CC1,13µM,–,–,–,–,–
COC(=O)c1ccc2nc(NC(=O)C(C)(C)C)sc2c1,2µM,7.1µM,?,–,–,–
CCCCCCCCCCCCCCCC(=O)OC[C@@H](NC(=O)C(Cl)Cl)[C@H](O)c1ccc([N+](=O)[O-])cc1,·,·,–,–,·,·
CCc1ccc(OCC(=O)NC(NC(=S)Nc2ccc(C)cc2C)C(Cl)(Cl)Cl)cc1 (stereo not drawn),10µM,?,?,?,11.2µM,11.2µM
CCC(=O)NNc1nc2c(C)cccc2s1,11.2µM,?,–,–,–,–
CCC(C)n1c(SCC(=O)NC(=O)c2cccn2C)nc2ccccc2c1=O (stereo not drawn),14µM,?,–,–,–,–
O=c1c2c(nc3n1CCCCC3)sc1c(O)c(Br)ccc12,8.9µM,4.5µM,–,–,–,–
Cn1cc(C(=O)N/N=C/c2cccs2)c2ccccc21,10µM,?,–,–,–,–
Brc1ccc(/C=N/Nc2nncc(-c3ccccc3)n2)o1,3.5µM,–,·,·,·,·
CC(C)Cc1nc2cc(NS(=O)(=O)N(C)C)cc(C(=O)N3CCc4ccccc4C3)c2n1C,·,·,·,–,·,·
CCN1CNC(=S)N(C(C)c2ccccc2)C1 (stereo not drawn),10µM,12.6µM,–,–,–,–
CCOC(=O)c1cnc(-n2nc(C)cc2C)nc1NNc1nc(C)cc(C)n1,3.98µM,?,·,–,–,–
Cc1ccc(CSC(Nc2ccc(F)cc2)=C(C#N)C#N)cc1,?,25.1µM,–,–,–,7.08µM
CC(C)c1ccc(NC(=O)c2cnc3sc(N4CCOCC4)nn3c2=O)cc1,·,·,·,·,–,–
SMILES,RORgamma inh,VP16 counter,ATXN2 expr inh,ATXN viability,HepG2 viability,TGFb inhibitor
CCOc1cccc(-c2nnc3sc(C4CCCCC4)nn23)c1,20µM,?,–,–,–,–
COc1ccc(C)cc1NC(=O)NCCn1nnc2cc(S(=O)(=O)N(C)C)ccc21,·,·,–,–,–,–
COc1ccc(Cc2nnc(SCC(=O)Nc3ncc(C)s3)o2)cc1,–,?,–,–,–,–
COc1cc(C(=O)NNC(=S)NC(=O)c2ccc(F)cc2)cc(OC)c1OC,?,?,–,–,–,–
CCCc1cc(=O)[nH]c(SCC(=O)NCCCC(=O)OCC)n1,–,–,–,–,0.447µM,–
COc1ccc(C(=O)Nc2ccc(C(=O)NCCc3ccc(OC)c(OC)c3)cc2)cc1,–,–,·,–,–,–
CC1=C/C(=N\N=C2\NC(=O)C(CC(=O)Nc3ccccc3)S2)CC(C)(C)C1 (stereo not drawn),1.6µM,?,·,?,–,–
O=C(O)c1ccccc1NC(=O)C(c1ccccc1)c1ccccc1,·,·,–,–,–,–
Cc1cccc(NC(=O)c2cc(-c3ccc4c(c3)OCCO4)on2)c1,·,·,–,–,–,–
COc1ccc(NC(=S)NC23CC4CC(CC(C4)C2)C3)cc1OC,1.3µM,3.5µM,–,–,–,–
COc1ccc(-c2cc(-c3ccccc3)n[nH]2)c(O)c1,4µM,–[10 µM],–,?,–,?
O=C(CCc1ccccc1)Nc1ccccc1C(=O)NCc1ccco1,?,–,–,–,–,–
CC(C)=CCC1=C(OCC(=O)O)C(=O)c2ccccc2C1=O,?,2.2µM,·,?,11µM,14µM
CCc1ccccc1Nc1nn2c(=O)c3ccc(C(=O)NCCC4=CCCCC4)cc3nc2s1,·,·,?,?,–,–
CCn1nnc2cc(C(=O)Nc3ccc(Br)cc3F)ccc21,·,·,–,–,–,–
O=C(CSc1nc(-c2ccccc2F)nc2cc(=O)[nH]n12)Nc1cccc(C(F)(F)F)c1,·,·,–,–,–,–
Cc1ccc(Cc2cnc(NC(=O)c3cccs3)s2)cc1,3.5µM,8.9µM,–,?,–,?
Nc1nc(NCc2ccc(Cl)cc2Cl)c2[nH]cnc2n1,·,·,·,·,–,–
O=C(Nc1ncccn1)C1c2ccccc2Oc2ccccc21,–,–,–,–,–,–
Cn1c(=O)c2[nH]c(C3CCC3)nc2n(C)c1=O,·,·,–,–,–,–
CC1(CC(=O)Nc2ccccc2)NC(=S)N(c2ccccc2)N1 (stereo not drawn),7.9µM,–,–,–,–,–
CC(=O)N1CCN(c2ccc(NC(=O)c3cccc(C)c3)cc2)CC1,–[1.91 µM],–,–,–,–,–
CCCS(=O)(=O)NCc1c(C)ncc2c1CCN(C(=O)c1cccc(Cl)c1F)C2,·,·,·,–,·,·
Cc1ccc2oc(=O)c3cnn(CC(=O)N4CCN(c5cc(Cl)ccc5C)CC4)c3c2c1,·,·,·,·,–,?
O=C(Nc1cccc(C(F)(F)F)c1)c1csc([C@@H]2O[C@H](CO)[C@@H](O)[C@H]2O)n1,·,·,–,–,–,–
CC(C)N1CCc2c(sc(NC(=O)c3nc4ccccc4s3)c2C(N)=O)C1,–,–,–,–,–,–

# Bioassay records deposited in PubChem BioAssay by National Center for Advancing Translational Sciences (NCATS).
